High-throughput results deposited in PubChem by several laboratories.
PLC-beta3 inh: PLC-beta3 (human) inhibition, primary screen; Q01970; Purified PLC-beta3, fluorogenic substrate, fluorescence; inhibition, % at 12.2 µM; 0.18% of 370,000 active; in the data active means inhibition above about 11%;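 further: 0% = median of compound wells on plate and 100% = full blocker control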
Yeast superoxide: lowers age-related superoxide in aged yeast cells | S. cerevisiae aged cells, superoxide DHE fluorescence; hits give low values | superoxide response (% of plate mean), % at 10 µM | 0.18% of 330,000 active;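 active means superoxide response under a set limit, about three screen SD below normal, cut at about 65% in these data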;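 further: yeast aged for seven days with compound at 30 °C before DHE staining; 100% = average MFI of all compound-treated wells on the plate with controls excluded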
AHR activator: human AHR activation | AHR-responsive luciferase reporter cells, luminescence | activation, % at 5 µM | 2.5% of 320,000 active; in the data active means activation above about 47%;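 further: 0% = vehicle wells and 100% = reference agonist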
sPLA2-III inh: Inhibits HGIII-sPLA2 liposome hydrolysis, primary screen | 0.56% of 370,000 active | QFRET BODIPY PC-A2 liposome hydrolysis, fluorescence | Q9NZ20 | inhibition, % at 12.2 µM;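 active means inhibition above mean plus 3 SD of compounds lying within the high and low control bounds, cut at about 19% in these data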;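 further: 0% = median of test compound wells and 100% = no enzyme DMSO wells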
Target sequence (Q9NZ20 whole entry, looked up): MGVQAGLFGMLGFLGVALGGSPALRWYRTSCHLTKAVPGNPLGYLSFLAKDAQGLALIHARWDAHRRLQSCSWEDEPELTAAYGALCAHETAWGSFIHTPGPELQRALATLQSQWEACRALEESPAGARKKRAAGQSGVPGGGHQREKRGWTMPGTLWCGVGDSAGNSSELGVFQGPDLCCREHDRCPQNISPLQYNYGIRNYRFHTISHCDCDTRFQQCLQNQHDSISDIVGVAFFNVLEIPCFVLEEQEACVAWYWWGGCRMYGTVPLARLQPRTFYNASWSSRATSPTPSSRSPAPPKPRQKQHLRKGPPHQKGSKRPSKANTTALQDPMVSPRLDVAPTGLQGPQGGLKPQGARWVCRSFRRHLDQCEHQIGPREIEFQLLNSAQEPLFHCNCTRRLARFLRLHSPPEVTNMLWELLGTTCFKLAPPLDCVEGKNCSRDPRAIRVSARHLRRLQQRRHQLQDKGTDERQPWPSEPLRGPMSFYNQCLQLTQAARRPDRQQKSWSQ
HIF act: HIF pathway transcriptional activation; U2OS HRE-luciferase reporter, luminescence; normalized: DMSO 0%, desferrioxamine 100%; activation, % at 7.5 µM (by protocol); 0.32% of 300,000 active; AID 1910;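 active means mean activation of at least 10% of the iron chelator positive control signal, with at least half of replicates also reaching 10%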
PLCg1 inh: inhibitors of human phospholipase C gamma1; purified PLC-gamma1, fluorogenic substrate, fluorescence; inhibition, % at 12.2 µM; 0.84% of 370,000 active; in the data active means inhibition above about 9.5%
Superoxide pick: confirmation of caloric restriction mimetics inhibiting yeast age-related superoxide | shares compounds with Yeast superoxide | S. cerevisiae aging, superoxide DHE fluorescence; hits give low values | AID 434994 | superoxide response (% of plate), % at 10 µM | 1% of 850 active;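 active means superoxide signal below 65% of the plate average of sample wells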;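 further: cells aged with compound for 7 days at 30 degrees C before staining; 100% equals mean DHE fluorescence of all compound wells on the plate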
DHE fluor count: DHE fluorescence interference, counter-screen artifact; shares compounds with Yeast superoxide; S. cerevisiae BY4741, flow cytometry; hits give low values; fluorescence response, % at 10 µM; 850 tested, under 10 active; AID 435000;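 active means fluorescence response below 15%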;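 further: percent of the mean fluorescence averaged over all compound wells on the plate; lower means stronger quenching of DHE signal or ROS scavenging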
The depositor's hits bear a star. A selection: hits, their analogues and other compounds. The true share with any hit is near 3.9%.

How did O=C(NC1CCCCC1)C(c1ccncc1)N(C(=O)c1csnn1)c1ccccc1F (stereo not given) do in these assays?
PLC-beta3 inh: -6.6; Yeast superoxide: 65.0*; AHR activator: 0.1; sPLA2-III inh: 10.5; HIF act: 0.0; PLCg1 inh: -2.8; Superoxide pick: 92.2; DHE fluor count: 99.2

Results for Cc1c(Cc2ccccc2)c(NCCN(C)C)n2c(nc3ccccc32)c1C#N ?
PLC-beta3 inh: -180.6; Yeast superoxide: 58.7*; AHR activator: -4.9; sPLA2-III inh: 1.2; HIF act: -0.6; PLCg1 inh: -124.1; Superoxide pick: 81.8; DHE fluor count: 119.4

How did Cc1c(N(C)C)nc2ccccc2c1N do in these assays?
PLC-beta3 inh: -10.5; Yeast superoxide: 103.2; AHR activator: 21.7; sPLA2-III inh: 12.1; HIF act: -0.2; PLCg1 inh: -6.1

What do the screens show for `CCc1ccc(NC(=O)CSc2nnc(-c3ccco3)o2)cc1`?
PLC-beta3 inh: -0.1; Yeast superoxide: 65.0*; AHR activator: 7.3; sPLA2-III inh: 0.4; HIF act: 0.2; PLCg1 inh: 1.6; Superoxide pick: 87.7; DHE fluor count: 91.8

What do the screens show for `Fc1cccc2sc(Nc3nc4ccccc4s3)nc12`?
PLC-beta3 inh: -54.4; Yeast superoxide: 65.3*; AHR activator: 43.5; sPLA2-III inh: 0.5; HIF act: 3.5; PLCg1 inh: -36.0; Superoxide pick: 93.4; DHE fluor count: 109.5

Results for COc1ccc(-c2ccc(=O)n(Cc3cccc(Cl)c3)n2)cc1 ?
PLC-beta3 inh: -425.2; Yeast superoxide: 54.6*; AHR activator: 16.5; sPLA2-III inh: -23.0; HIF act: -34.9; PLCg1 inh: -322.2; Superoxide pick: 89.8; DHE fluor count: 88.6

Results for COc1cccc(CNC(=O)Cn2c(-c3ccccc3)cc(C(C)=O)c2C)c1OC ?
PLC-beta3 inh: -1.1; sPLA2-III inh: -1.3; PLCg1 inh: -2.7

How did COC(=O)c1ccsc1NS(C)(=O)=O do in these assays?
PLC-beta3 inh: -8.1; sPLA2-III inh: 17.1; PLCg1 inh: -1.1

Results for O=C1c2cccc3cccc(c23)C(=O)N1c1ccncc1 ?
PLC-beta3 inh: -6.1; Yeast superoxide: 114.6; AHR activator: 14.2; sPLA2-III inh: 5.6; PLCg1 inh: -1.7

Results for CCCOc1ncnc2c1[nH]c1ccc(OC)cc12 ?
PLC-beta3 inh: -281.1; Yeast superoxide: 94.7; AHR activator: 44.1; sPLA2-III inh: 1.6; HIF act: 2.4; PLCg1 inh: -212.6

Results for O=C1COc2ccc(C(=O)NCc3ccc4c(c3)OCO4)cc2N1 ?
PLC-beta3 inh: 4.5; Yeast superoxide: 64.5*; AHR activator: 6.5; sPLA2-III inh: 6.2; HIF act: -0.1; PLCg1 inh: 2.9; Superoxide pick: 96.6; DHE fluor count: 94.3

Results for CC(=O)Nc1ccc(NC(=O)CSc2ccc(-c3ccc(-n4ccnc4)cc3)nn2)cc1 ?
PLC-beta3 inh: 3.4; Yeast superoxide: 111.3; AHR activator: 12.4; sPLA2-III inh: 2.2; HIF act: -2.4; PLCg1 inh: -0.9; Superoxide pick: 89.0; DHE fluor count: 112.5

Results for COc1ccccc1NC(=O)CSc1ccc(-c2ccccn2)nn1 ?
PLC-beta3 inh: -1.3; Yeast superoxide: 112.8; AHR activator: -0.4; sPLA2-III inh: 10.7; HIF act: 1.1; PLCg1 inh: 4.8; Superoxide pick: 100.6; DHE fluor count: 97.4

Results for CN1CC(=O)Nc2ccc(Br)cc2C1=O ?
PLC-beta3 inh: -3.7; Yeast superoxide: 64.9*; AHR activator: 1.9; sPLA2-III inh: -1.1; HIF act: -1.1; PLCg1 inh: 8.6; Superoxide pick: 93.5; DHE fluor count: 98.3

Results for CN(c1ccc(C(=O)O)cc1)S(=O)(=O)c1ccccc1 ?
PLC-beta3 inh: 3.1; Yeast superoxide: 101.8; AHR activator: 3.1; sPLA2-III inh: 6.0; HIF act: -0.3; PLCg1 inh: 1.2; Superoxide pick: 113.8; DHE fluor count: 106.4

Results for COc1ccc(S(=O)(=O)Nc2noc3ccccc23)cc1OC ?
PLC-beta3 inh: -3.8; Yeast superoxide: 53.8*; AHR activator: -0.9; sPLA2-III inh: -0.2; HIF act: -31.3; PLCg1 inh: 2.5; Superoxide pick: 82.7; DHE fluor count: 96.7

How did O=C(CN1C(=O)NC2(CCCC2)C1=O)NCc1ccc(Cl)cc1 do in these assays?
PLC-beta3 inh: -7.7; Yeast superoxide: 105.0; AHR activator: -1.0; sPLA2-III inh: 8.6; PLCg1 inh: 4.6

What do the screens show for `CCOc1ccccc1C(=O)N1c2ccccc2Sc2ccccc21`?
PLC-beta3 inh: -3.1; Yeast superoxide: 57.2*; AHR activator: 14.3; sPLA2-III inh: -2.2; HIF act: -0.5; PLCg1 inh: 0.6; Superoxide pick: 85.8; DHE fluor count: 93.5

Results for CCOC(=O)c1ccc(NC(=O)CSc2ccc(-c3ccccn3)nn2)cc1 ?
PLC-beta3 inh: -8.1; Yeast superoxide: 113.5; AHR activator: 10.5; sPLA2-III inh: 5.5; HIF act: 4.9; PLCg1 inh: 2.2; Superoxide pick: 115.9; DHE fluor count: 90.8

What do the screens show for `Cc1ncc([N+](=O)[O-])n1CC(=O)Nc1ccc(F)c(F)c1`?
PLC-beta3 inh: -3.8; Yeast superoxide: 52.8*; AHR activator: 4.0; sPLA2-III inh: 6.8; HIF act: -10.9; PLCg1 inh: 2.3; Superoxide pick: 96.5; DHE fluor count: 94.3

How did Cc1nnc(SCc2ccc(Cl)c(Cl)c2)s1 do in these assays?
PLC-beta3 inh: -6.1; Yeast superoxide: 60.2*; AHR activator: -8.6; sPLA2-III inh: 8.1; HIF act: 0.6; PLCg1 inh: 1.6; Superoxide pick: 107.7; DHE fluor count: 90.0

What do the screens show for `NS(=O)(=O)c1cccc(NC(=O)COC(=O)Cc2ccc(S(=O)(=O)N3CCCCC3)s2)c1`?
PLC-beta3 inh: -8.8; Yeast superoxide: 84.7; AHR activator: -0.9; sPLA2-III inh: -35.0; HIF act: -0.4; PLCg1 inh: -8.3

Results for CCCCNC(=O)/C(C#N)=c1\s/c(=C\c2ccccc2OC(F)F)c(=O)n1CCCOC ?
PLC-beta3 inh: -0.7; Yeast superoxide: 64.8*; AHR activator: 2.4; sPLA2-III inh: -3.7; HIF act: -0.5; PLCg1 inh: 2.1; Superoxide pick: 117.9; DHE fluor count: 103.8

How did O=C(NC(=S)NNC(=O)c1cnccn1)c1ccc(Cl)cc1 do in these assays?
PLC-beta3 inh: -2.6; Yeast superoxide: 52.7*; AHR activator: 13.3; sPLA2-III inh: 2.8; HIF act: 0.6; PLCg1 inh: -1.7; Superoxide pick: 111.5; DHE fluor count: 92.5

What do the screens show for `CC(=O)Nc1ccc(S(=O)(=O)N(C)c2ccccc2)cc1`?
PLC-beta3 inh: 0.0; Yeast superoxide: 103.5; AHR activator: 6.8; sPLA2-III inh: 0.1; HIF act: 0.1; PLCg1 inh: -0.1; Superoxide pick: 107.9; DHE fluor count: 90.3
